Source: PubChem (National Center for Advancing Translational Sciences (NCATS))
L3MBTL1 block – L3MBTL1 (human) inhibition; Q9Y468; AlphaScreen L3MBTL1–H3K9me1 peptide binding; Potency, µM (titrated, usually from 57.1 µM), without a hit: at the highest dose activity, negative = inhibition, usual class: inhibitors; 230,000 tested, 0.66% active; AID 485360; also: potency is read from the fitted curve at half-maximal effect; % is scaled to controls: 0 for no effect and ±100 for the full control effect; nearly all actives have a fitted effect of over 60% in size
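AlphaScreen assay: L3MBTL1 (50 nM final) was preincubated 30 min at room temperature with biotinylated H3(1-15)K9me1 peptide (75 nM final), then 30 min with library compounds; streptavidin donor and nickel chelate acceptor beads (10 ug/mL final) added, 30 min dark.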
BAZ2B block – BAZ2B (human) inhibition. Q9UIF8. AlphaScreen BAZ2B-H3K14Ac peptide displacement. 360,000 tested, 4.4% active. Potency, µM (top dose mostly 114 µM), for the others: at the top dose activity change, negative = inhibition, usual class: inhibitors. AID 504333; also: potency is read from the fitted curve at half-maximal effect; % is scaled to controls: 0 for no effect and ±100 for the full control effect; nearly all actives have a fitted effect of over 60% in size
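Compounds, titrated to a top concentration of 110 uM, were incubated 30 min at room temperature with preformed BAZ2B/acetyl-K14 H3 peptide complex (50 nM each). Proximity signal was measured by AlphaScreen after 20 min with beads.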
JMJD2A Tudor – JMJD2A Tudor domain (human) inhibition; AlphaScreen JMJD2A-Tudor / H3K4me3 peptide binding; Potency, µM (titrated, usually from 114 µM), for the others: at the top dose activity change, negative = inhibition, actives largely listed as inhibitors; 390,000 tested, 4.4% active; also: potency is read from the fitted curve at half-maximal effect; % is scaled to controls: 0 for no effect and ±100 for the full control effect; nearly all actives have a fitted effect of over 50% in size
G9a inh – inhibitors of human histone lysine methyltransferase G9a; G9a H3K9 monomethylation, AlphaScreen, 2 h; Potency, µM (top dose mostly 102 µM), for the others: top-dose activity, negative = inhibition, most hits filed as inhibitors; 350,000 tested, 8.8% active; AID 504332; also: potency is read from the fitted curve at half-maximal effect; % is scaled to controls: 0 for no effect and ±100 for the full control effect; nearly all actives have a fitted effect of over 75% in size
Target sequence (Q96KQ7 913-1193 limits assumed): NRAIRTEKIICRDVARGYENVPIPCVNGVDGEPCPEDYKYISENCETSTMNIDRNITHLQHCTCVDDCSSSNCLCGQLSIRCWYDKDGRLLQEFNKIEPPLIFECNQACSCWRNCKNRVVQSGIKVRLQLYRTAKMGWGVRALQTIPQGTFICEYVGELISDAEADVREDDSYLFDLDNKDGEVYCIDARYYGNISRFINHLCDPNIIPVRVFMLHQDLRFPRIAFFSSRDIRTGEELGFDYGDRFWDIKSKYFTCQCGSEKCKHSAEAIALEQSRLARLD
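G9a (20 nM) preincubated 15 min RT with compounds, then 500 nM biotinylated H3K9 peptide and 20 uM SAM added; 2 h RT reaction. Monomethyl-H3K9 product detected by AlphaScreen with anti-H3K9me1 antibody, streptavidin donor and anti-rabbit IgG acceptor beads.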
PI5P4Ka inh – inhibitors of human PI5P4K alpha; AID 652105; max response, %; P48426; 330,000 tested, 1.2% active; PI5P4Kalpha enzyme, ADP-Glo luminescence, 60 min; active compounds read low; active = max response of -50% or lower; inconclusive = between -30% and -50%; inactive = -30% or higher; also: value at the top dose of about 77 µM; % is scaled to controls: 0 for no effect and ±100 for the full control effect
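Quantitative HTS of the MLSMR library against PI5P4Kalpha with substrate. ATP added last at 5 microM final; room temperature, 60 minutes. Remaining ATP depleted, ADP converted and read as luminescence.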
HP1b chromo inh – blocks HP1-beta chromodomain binding to methylated histone tails | P83916 | AlphaScreen HP1-beta / biotin-H3K9me3 peptide binding | Potency, µM (top dose mostly 114 µM), without a hit: at the highest dose activity change, negative = inhibition, hits mostly inhibitors | 390,000 tested, 0.56% active | AID 540317; also: potency is read from the fitted curve at half-maximal effect; nearly all actives have a fitted effect of over 70% in size
Target sequence (P83916 whole entry, looked up): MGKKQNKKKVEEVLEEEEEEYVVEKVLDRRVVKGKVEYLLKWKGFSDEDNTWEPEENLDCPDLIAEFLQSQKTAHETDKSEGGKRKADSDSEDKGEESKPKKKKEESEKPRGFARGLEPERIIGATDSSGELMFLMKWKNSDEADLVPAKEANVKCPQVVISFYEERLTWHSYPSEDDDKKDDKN
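Compound inhibition of the preformed complex between 50 nM HP1-beta and 50 nM biotinylated H3K9me3 peptide was read by AlphaScreen. Buffer was PBS pH 7.4 with 0.01% Tween-20. Incubations ran 30 min at room temperature, with 10 ug/mL donor/acceptor beads.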
* = called active by the depositor; ? = inconclusive; . = not tested or not shown; ! = not active in a repeat; [ ] = dose if it differs, or a comment. Rows were chosen to be rich in hits. Some 11% of all compounds tested hit in one or more screens of this group. Unless noted, calls follow the shape of the dose curve; as a rule, active = well fitted inhibition curve with a large enough effect; inconclusive = small, poorly fitted or top-dose-only effect; inactive = no such curve, though single readings can be large or run the other way.

SMILES | L3MBTL1 block | BAZ2B block | JMJD2A Tudor | G9a inh | PI5P4Ka inh | HP1b chromo inh
CCCCN1C(=O)/C(=C/c2ccc(N(C)C)cc2)C(=O)N(Cc2ccco2)C1=O | ? | ? | ? | -4%[12.7 µM] | -64* | -17%
CN1CCN(Cc2c(F)cccc2Cl)CC1 | -7% | 63µM* | 10µM* | 22µM* | -2 | ?
C[C@@H]1O[C@H](O[C@@H]2CC[C@@]3(C=O)[C@H]4CC[C@@]5(C)[C@@H](C6=CC(=O)OC6)CC[C@@]5(O)[C@@H]4CC[C@]3(O)C2)C[C@H](O)[C@@H]1O | . | . | . | 6%[21.5 µM] | . | .
CN(C)c1ccc(CNC(=O)Cn2c(=O)oc3cc(S(=O)(=O)N4CCCCCC4)ccc32)cc1 | . | 25µM* | ? | 11µM* | . | -33%
C[C@@H](Cc1ccccc1)NCCC(c1ccccc1)c1ccccc1 | . | . | . | -23%[5.15 µM] | . | .
Cc1cc(C)cc(-n2c(/C=C/c3cccc(F)c3)nc3ccccc3c2=O)c1 | . | 5% | -14% | 4%[59 µM] | . | 4%
Nc1c(C(=O)Nc2cccc(F)c2)sc2nc(-c3cccs3)ccc12 | . | 2% | 13% | -1%[59 µM] | . | 53%
COc1cccc(N2C(=O)NC(=O)/C(=C/c3ccc4c5c(cccc35)CC4)C2=O)c1 | -12% | 50µM* | . | 10µM* | . | .
O=C1c2ccccc2-c2c1nc1c([n+]2[O-])CCCC1 | 0% | 1% | 7% | ? | -7 | 33%
Cc1ccsc1C(=O)C1CCCN(Cc2ccccc2O)C1 (stereo unspecified) | 7% | -3% | 7%[57.1 µM] | . | -10 | 48%
Cc1ccc(-n2c(/C=C/c3cccs3)nc3ccccc3c2=O)cc1C | . | -30% | -31% | -27%[59 µM] | . | 3%
N#C/C(=C\c1ccc(O)cc1)C(=O)O | . | . | -17% | . | -6 | 28%
OCC(CBr)(CBr)CBr | 9% | 0% | -17% | 2%[0.501 µM] | 4 | 27%
C[C@@]12CCC(=O)C[C@@H]1CC[C@@H]1[C@@H]2CC[C@]2(C)C(=O)CC[C@@H]12 | . | . | . | -41%[2.33 µM] | . | .
CN1C(=O)/C(=C\c2ccc(Br)s2)C(=O)NC1=S | -5% | ? | 20µM* | 7.1µM* | -77* | 8%
NCC[C@H](O)C(=O)N[C@H]1C[C@@H](N)[C@@H](O[C@H]2O[C@@H](CN)[C@@H](O)[C@@H](O)[C@@H]2N)[C@@H](O[C@H]2O[C@@H](CO)[C@@H](O)[C@@H]2O)[C@@H]1O | . | . | . | 3%[5.15 µM] | . | .
COc1cc(OC)c(OC)cc1CNCCc1ccc(OC)c(OC)c1 | -15% | ? | 3.2µM* | ? | . | ?
CC=C(C)C(=O)O[C@H]1C(C)=C2[C@@H]3OC(=O)[C@@](C)(O)[C@@]3(O)[C@@H](OC(=O)CCC)C[C@](C)(OC(C)=O)[C@@H]2[C@@H]1OC(=O)CCCCCCC | . | . | . | 10%[59 µM] | . | .
CCc1ccc(/C=C(/C#N)C(N)=S)cc1 | -4% | ? | -34% | 8.9µM* | 3 | ?
O=c1[nH]c(O)c(N=Nc2cccc(S(=O)(=O)N3CCOCC3)c2)c(=O)[nH]1 | -6% | -18% | 6% | 0% | -8 | 61%
COc1cc(C=C(C#N)C#N)cc(O)c1O | . | . | . | 2.5µM* | . | .
N#CCCn1cc(C(=O)O)c(-c2cccc([N+](=O)[O-])c2)n1 | -15% | -21% | -14% | -29% | -2 | 15%
COc1ccc(OC)c(CN2CCN(C(=O)Cc3ccccc3)CC2)c1 | -5% | ? | 18µM* | 5µM* | 5 | ?
Cc1cc(C(=O)CN2CCCC2)c(C)n1-c1ccc(F)cc1 | . | -21% | -25% | 1%[12.7 µM] | 0 | 31%
CCOC(=O)c1c(/N=C/C2C(=O)NC(=S)NC2=O)sc(C)c1C | -9% | -10% | . | 35µM* | . | .
SMILES | L3MBTL1 block | BAZ2B block | JMJD2A Tudor | G9a inh | PI5P4Ka inh | HP1b chromo inh
COc1ccc(N(C)C(=O)Cn2c(=O)oc3ccccc32)c(OC)c1 | . | -2% | 0% | 45µM* | -3 | ?
NC(=O)C1=CN(C2OC(COP(=O)(O)OP(=O)(O)OC[C@H]3O[C@@H](n4cnc5c(N)ncnc54)[C@H](OP(=O)(O)O)[C@H]3O)C(O)C2O)C=CC1 (stereo partly specified) | . | . | . | 8% | . | .
CC(C)c1cc2c(c(O)c1O)[C@@]1(C(=O)O)CCCC(C)(C)[C@@H]1CC2 | . | . | . | 3.5µM* | . | .
O=[N+]([O-])O[C@H]1CO[C@H]2[C@H]1OC[C@@H]2O[N+](=O)[O-] | . | . | . | 21%[21.5 µM] | . | .
COc1ccc(OC)c(-n2c(O)c(C=NCc3ccc4c(c3)OCO4)c(=O)[nH]c2=O)c1 | -1% | -6% | -4% | -37% | 0 | 19%
COc1cccc(N=Nc2c(O)[nH]c(=S)[nH]c2=O)c1 | -11% | -32% | -26% | 50µM* | ? | 3%
COc1ccc(CNCCc2ccc(Cl)cc2Cl)cc1 | 3% | 9% | -2% | 25% | -10 | 22%
NP(=O)(OCCCc1ccccc1)Oc1ccc(Cl)cc1 (stereo unspecified) | 14µM* | -5% | -3% | 13% | 4 | 24%
Cc1oc(-c2cccc(Cl)c2)nc1CN1CCC(C(=O)NCCCN2CCN(c3ccc(F)cc3)CC2)CC1 | . | 22µM* | -28% | ? | . | -1%
O=[N+]([O-])c1ccc(C[n+]2c(-c3ccccc3)cc(-c3ccccc3)cc2-c2ccccc2)cc1 | -2% | -4% | -29% | -19%[2.33 µM] | 0 | 48%
CCCCCNc1c(C(=O)OCC)c(=O)[nH]c2ccccc12 | 5% | 9% | 56µM* | 2%[59 µM] | -1 | -14%
Cc1ccc2[nH]c(=S)n(-c3cccnc3)c(=O)c2c1 | . | 1% | ? | 45µM* | -2 | 20%
CC[C@@H](CO)NC(=O)[C@H]1C=C2c3cccc4c3c(cn4C)C[C@H]2N(C)C1 | . | . | . | 35%[12.7 µM] | . | .
CCC(Sc1ccccc1)C(=O)OC1CC2CCC(C1)N2C (stereo unspecified) | . | . | . | -1%[59 µM] | . | .
Cc1ccc2c(c1)CC1(CN2C)C(=O)NC(=O)N(c2ccc(C)c(C)c2)C1=O (stereo unspecified) | -2% | -23% | -16% | 8.9µM* | -6 | 34%
CN(C)C(=S)SSC(=S)N(C)C | 64% | -33% | -13% | 1.3µM* | 10 | 22%
O=C(CF)NC(NC(=S)Nc1cccc([N+](=O)[O-])c1)C(Cl)(Cl)Cl (stereo unspecified) | . | -39% | -28% | 35µM* | -4 | 20%
O=c1[nH]c2ccccc2o1 | 1% | -4% | 32µM* | -45% | -1 | 22%
CCCCCCOc1ccc(CN2CCN(C)CC2)cc1 | 5% | -9% | ? | ? | . | -7%
COc1ccccc1N1CCN(Cc2ccc(F)cc2)CC1 | . | -11% | -20% | -34% | 3 | 27%
CCNC(=S)NCCC1=c2ccccc2=N/C1=C\c1c(O)n(C)c(=O)n(C)c1=O | 3% | ? | -34% | 10µM* | -9 | ?
COc1ccc(OCC(=O)N2CCN(C3CCC(c4ccccc4)CC3)CC2)cc1 (stereo unspecified) | -5% | 50µM* | 20µM* | ? | 7 | ?
CC1=CCCC2C1(C)CCC(C)C2(C)CC/C(C)=C/C[n+]1cn(C)c2c(N)ncnc21 (stereo unspecified) | . | . | . | -17%[2.33 µM] | . | .
